Among the test systems are SK-MEL-2 melanoma; EKVX NSCLC; SN12C renal; UO-31 renal; TK-10 renal; ACHN renal; CAKI-1 renal; CCRF-CEM leukemia; MOLT-4 leukemia; A498 renal.
Holding throughout (assay): NCI-60 one-dose screen, 48 h (100 = growth as untreated, 0 = no growth, -100 = all killed)
Conditions in all cases: 10 µM unless noted

Structures are written as SMILES. The panel holds about 83,000 compounds, 20% with a hit somewhere; the sample as a whole holds those more often.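 Activity criterion: percent growth below 10, measured after cells in 96-well plates were exposed to a single compound concentration for 48 hours.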 A number with no mark means an inactive call. Activity calls are given as the source filed them.

Regarding `CCOC(=O)c1cccc(NC2=C(Cl)C(=O)C(C)=C(C)C2=O)c1`, the growth with SK-MEL-2 melanoma was 104%; with EKVX NSCLC it was 74.4%; in the assay with SN12C renal, 94.8%; in the assay with UO-31 renal, 96.7%; in the assay on TK-10 renal, 129%; in the assay on ACHN renal, 106%. In addition, the values for the growth in the assay on CAKI-1 renal, in the assay with CCRF-CEM leukemia and in the assay with MOLT-4 leukemia were 89.4%, 13.9% and 5.67% (active), respectively.

As to `Clc1ccc2[nH]cc(-c3nn4cc(-c5ccncc5)nc4s3)c2c1`, the growth is 79% in the assay with SK-MEL-2 melanoma; 56.5% with EKVX NSCLC; 33.9% with SN12C renal; 39.6% in the assay with UO-31 renal; 125% in the assay on TK-10 renal; 30.3% in the assay on ACHN renal. Further, the growth in the assay on CAKI-1 renal is 54.5%; in the assay on A498 renal, 90.8%; with CCRF-CEM leukemia it was 75.2%; in the assay on MOLT-4 leukemia, 81.8%.

In the case of `C=C(C=O)[C@@H]1CC[C@]2(C(=O)O)CC[C@]3(C)C(CC[C@@H]4[C@@](C)(CCC#N)[C@H](C(=C)C=O)CC[C@]43C)[C@@H]12` (some centres undefined), the growth was 61.1% in the assay on SK-MEL-2 melanoma; 100% in the assay with EKVX NSCLC; 66.4% with SN12C renal; 32.8% with UO-31 renal; 128% in the assay on TK-10 renal; 51.8% with ACHN renal. Further, the growth with CAKI-1 renal is 17.8%; in the assay on A498 renal it was 96.9%; with CCRF-CEM leukemia it was 2.89% (active); with MOLT-4 leukemia, 5.55% (active).

`COc1ccc(/C=N/NC(=O)CSc2nc(-c3cnccn3)cc(-c3cccs3)c2C#N)cc1OC`: the growth in the assay on SK-MEL-2 melanoma was 102%; in the assay on EKVX NSCLC, 85.9%; in the assay with SN12C renal it was 91.1%; in the assay on UO-31 renal, 89%; in the assay with TK-10 renal it was 123%; in the assay on ACHN renal, 83%. Further, the growth is 88.1% with CAKI-1 renal, 93.9% in the assay with CCRF-CEM leukemia and 90.8% with MOLT-4 leukemia.

Take `CC1=C(C)C(=O)C(Nc2ccc3c(c2)OCO3)=C(Br)C1=O`: the growth in the assay with SK-MEL-2 melanoma was 114%; in the assay with EKVX NSCLC it was 76.3%; in the assay on SN12C renal, 102%; in the assay on UO-31 renal, 88.1%; in the assay on TK-10 renal, 150%; in the assay on ACHN renal, 100%. Also, the growth in the assay with CAKI-1 renal is 95.6%; in the assay with CCRF-CEM leukemia, 11.6%; in the assay on MOLT-4 leukemia it was -10.2% (active).

Regarding `O=C(Nc1ccc(Cl)c(C(F)(F)F)c1)Nc1ccc2c(ccn2C(=O)c2cccc(F)c2)c1`, the growth is 45.3% in the assay with SK-MEL-2 melanoma; 30% in the assay with EKVX NSCLC; 42.9% in the assay with SN12C renal; 35.6% with UO-31 renal; 45.9% in the assay with TK-10 renal; 17.7% with ACHN renal. For the same molecule, the results for the growth in the assay with CAKI-1 renal, with CCRF-CEM leukemia and in the assay with MOLT-4 leukemia were 29.1%, 15.8% and 10.9%, respectively.

Regarding `COc1ccc(/C(=N\NC(N)=S)c2ccc(Cl)cc2)cc1OC`, the growth with SK-MEL-2 melanoma is -23.8% (active); in the assay with EKVX NSCLC it was 50.8%; with SN12C renal, 29%; in the assay on UO-31 renal, 34.5%; in the assay on TK-10 renal it was 83.3%; with ACHN renal, 42.3%. Moreover, the results for the growth with CAKI-1 renal, with CCRF-CEM leukemia and with MOLT-4 leukemia were 31.2%, 25.6% and 29.5%, respectively.

`CC(C)C(/C=C/c1[nH]ncc1-c1cc(Cl)ccc1O)N1CCOCC1` (centres undefined): the growth with SK-MEL-2 melanoma is 91.3%; in the assay with EKVX NSCLC it was 95.9%; in the assay with SN12C renal, 97.7%; with UO-31 renal it was 70%; in the assay with TK-10 renal, 119%; in the assay on ACHN renal it was 92.8%. The growth in the assay on CAKI-1 renal is 69.7%; in the assay on CCRF-CEM leukemia, 97.7%; in the assay with MOLT-4 leukemia, 86%.

For the molecule `COc1ccc(C2c3[nH]c4ccc(Cl)cc4c3CCN2c2oc(CO)nc2C#N)cc1` (centres undefined), the growth is 81.6% in the assay on SK-MEL-2 melanoma; 59.4% in the assay with EKVX NSCLC; 66.4% in the assay with SN12C renal; 54% in the assay with UO-31 renal; 93.9% with TK-10 renal; 45.3% in the assay on ACHN renal. Also, the growth is 36.5% in the assay on CAKI-1 renal, 37.3% in the assay on CCRF-CEM leukemia and 29.3% with MOLT-4 leukemia.

With `Cc1[nH]c(C(=O)Nc2ccc(C(=O)NCC3CCNCC3)cc2OC(C)C)c(Cl)c1Cl`, the growth in the assay on SK-MEL-2 melanoma is 97.9%; with EKVX NSCLC, 82.8%; in the assay on SN12C renal it was 81.4%; in the assay on UO-31 renal, 88.6%; with TK-10 renal, 90.2%; with ACHN renal it was 99.9%. For the same molecule, the results for the growth with CAKI-1 renal, in the assay on CCRF-CEM leukemia and in the assay with MOLT-4 leukemia were 76.7%, 32.6% and 19.6%, respectively.

Turning to `CCc1cc(OC(=O)N2CCC(N3CCCCC3)CC2)ccc1Nc1cc(-c2ccc(-n3cccn3)cc2)[nH]n1`, the growth was 95.9% with SK-MEL-2 melanoma; 97% in the assay on EKVX NSCLC; 77.7% in the assay with SN12C renal; 46% in the assay with UO-31 renal; 95.7% in the assay on TK-10 renal; 42.9% in the assay on ACHN renal. Besides, the growth in the assay on CAKI-1 renal was 48.4%; in the assay on CCRF-CEM leukemia, 7.95% (active); in the assay on MOLT-4 leukemia, 18.9%.

On to `CN1CCC[C@]2(C)[C@H]3CC[C@@H]4[C@@H]5[C@H]6OC[C@@]5(CCC6(C)C)CC[C@@]4(C)[C@]3(C)CC[C@H]2C1(C)C`, for which the growth in the assay with SK-MEL-2 melanoma is 108%; with EKVX NSCLC, 99.6%; in the assay with SN12C renal, 88.9%; in the assay with UO-31 renal it was 91.5%; in the assay on TK-10 renal, 108%; in the assay with ACHN renal it was 86.9%. In addition, the growth is 10.4% with CAKI-1 renal, 66.4% in the assay on CCRF-CEM leukemia and 37.7% in the assay with MOLT-4 leukemia.

Turning to `C=C(C)[C@@H]1CC[C@]2(COCCCNCCCN)CC[C@]3(C)[C@H](CC[C@@H]4[C@@]5(C)CC[C@H](O)C(C)(C)[C@@H]5CC[C@]43C)[C@@H]12`, the growth in the assay with SK-MEL-2 melanoma is 99.1%; with EKVX NSCLC it was -84.2% (active); in the assay on SN12C renal, -78.8% (active); with UO-31 renal, -93% (active); with TK-10 renal, -85.5% (active); in the assay with ACHN renal, -98.6% (active). Moreover, the growth in the assay with CAKI-1 renal is -85.6% (active); with CCRF-CEM leukemia, -40.2% (active); in the assay on MOLT-4 leukemia, -34.5% (active).

The record behind these values is PubChem BioAssay (NCI).
